Measured values reported in paper PMC11006913.
Positions count from the first letter of the chain named.

Assays:
Assay in all cases: PBM; 200 nM protein, PBS
Conditions in all cases: dsDNA, one strand shown
[1] = target: HOXB4 (Homo sapiens, UniProt P17483 148-234)
[2] = target: HOXB9 (Homo sapiens, UniProt P17482 171-250, T197M)
[3] = target: HOXB6 (Homo sapiens, UniProt P17509 132-218, K202E)
[4] = target: HOXB9 (Homo sapiens, UniProt P17482 171-250)
[5] = target: HOXB4 (Homo sapiens, UniProt P17483 148-234, V174I)
HOXB4 (Homo sapiens, UniProt P17483 148-234, V174I), sequence (P17483 148-234 V174I): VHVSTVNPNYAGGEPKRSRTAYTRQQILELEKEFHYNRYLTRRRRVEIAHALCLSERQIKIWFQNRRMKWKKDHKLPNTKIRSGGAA

[6] = target: HOXB9 (Homo sapiens, UniProt P17482 171-250, R186Q)
HOXB9 (Homo sapiens, UniProt P17482 171-250, R186Q), sequence (P17482 171-250 R186Q): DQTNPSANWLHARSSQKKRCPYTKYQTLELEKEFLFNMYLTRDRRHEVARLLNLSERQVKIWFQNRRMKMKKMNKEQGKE

[7] = target: HOXB6 (Homo sapiens, UniProt P17509 132-218)
HOXB6 (Homo sapiens, UniProt P17509 132-218), sequence (P17509 132-218): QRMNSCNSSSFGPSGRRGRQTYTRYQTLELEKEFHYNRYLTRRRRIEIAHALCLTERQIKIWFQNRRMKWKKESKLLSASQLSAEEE

[8] = target: T1, VENTX (Homo sapiens, UniProt O95231 78-163, R121Q)
T1 sequence: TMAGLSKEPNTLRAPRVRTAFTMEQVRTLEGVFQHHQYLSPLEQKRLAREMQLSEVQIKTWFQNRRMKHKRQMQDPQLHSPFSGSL

[9] = target: HOXA4 (Homo sapiens, UniProt Q00056 201-287, W262R)
HOXA4 (Homo sapiens, UniProt Q00056 201-287, W262R), sequence (Q00056 201-287 W262R): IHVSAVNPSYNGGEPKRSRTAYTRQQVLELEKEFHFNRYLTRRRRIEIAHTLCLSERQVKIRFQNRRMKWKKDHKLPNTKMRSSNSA

[10] = target: T2, VENTX (Homo sapiens, UniProt O95231 78-163)
T2 sequence: T1 sequence with Q44R

[11] = target: T3, VENTX (Homo sapiens, UniProt O95231 78-163, Y115F)
T3 sequence: T1 sequence with Y38F, Q44R

[12] = target: HOXA2 (Homo sapiens, UniProt O43364 129-215, R185T)
HOXA2 (Homo sapiens, UniProt O43364 129-215, R185T), sequence (O43364 129-215 R185T): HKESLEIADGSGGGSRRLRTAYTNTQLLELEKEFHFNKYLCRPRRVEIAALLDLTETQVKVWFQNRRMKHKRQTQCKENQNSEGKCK

[13] = target: HOXA4 (Homo sapiens, UniProt Q00056 201-287, R217L)
HOXA4 (Homo sapiens, UniProt Q00056 201-287, R217L), sequence (Q00056 201-287 R217L): as the sequence (Q00056 201-287 W262R) above, with R17L, R62W counted along it

[14] = target: HOXA2 (Homo sapiens, UniProt O43364 129-215, R185K)
HOXA2 (Homo sapiens, UniProt O43364 129-215, R185K), sequence (O43364 129-215 R185K): as the sequence (O43364 129-215 R185T) above, with T57K counted along it

[15] = target: HOXA4 (Homo sapiens, UniProt Q00056 201-287)
HOXA4 (Homo sapiens, UniProt Q00056 201-287), sequence (Q00056 201-287): as the sequence (Q00056 201-287 W262R) above, with R62W counted along it

[16] = target: PROP1 (Homo sapiens, UniProt O75360 56-141)
PROP1 (Homo sapiens, UniProt O75360 56-141), sequence (O75360 56-141): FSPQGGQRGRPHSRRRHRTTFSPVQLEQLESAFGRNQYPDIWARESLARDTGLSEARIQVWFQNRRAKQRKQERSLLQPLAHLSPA

[17] = target: PROP1 (Homo sapiens, UniProt O75360 56-141, R99H)
PROP1 (Homo sapiens, UniProt O75360 56-141, R99H), sequence (O75360 56-141 R99H): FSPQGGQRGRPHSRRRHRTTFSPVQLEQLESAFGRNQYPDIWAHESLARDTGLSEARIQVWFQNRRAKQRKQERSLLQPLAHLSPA

[18] = target: VAX1 (Homo sapiens, UniProt Q5SQQ9 86-172)
VAX1 (Homo sapiens, UniProt Q5SQQ9 86-172), sequence (Q5SQQ9 86-172): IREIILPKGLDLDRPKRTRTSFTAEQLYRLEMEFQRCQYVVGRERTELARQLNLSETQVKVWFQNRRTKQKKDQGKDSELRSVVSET

[19] = target: PROP1 (Homo sapiens, UniProt O75360 56-141, F88S)
PROP1 (Homo sapiens, UniProt O75360 56-141, F88S), sequence (O75360 56-141 F88S): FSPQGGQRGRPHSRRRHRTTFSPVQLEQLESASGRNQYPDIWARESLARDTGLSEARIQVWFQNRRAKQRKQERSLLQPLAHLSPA

[20] = target: VAX1 (Homo sapiens, UniProt Q5SQQ9 86-172, T142I)
VAX1 (Homo sapiens, UniProt Q5SQQ9 86-172, T142I), sequence (Q5SQQ9 86-172 T142I): as the sequence (Q5SQQ9 86-172) above, with T57I counted along it

[21] = target: HOXA2 (Homo sapiens, UniProt O43364 129-215, Y150S)
HOXA2 (Homo sapiens, UniProt O43364 129-215, Y150S), sequence (O43364 129-215 Y150S): as the sequence (O43364 129-215 R185T) above, with Y22S, T57R counted along it

[22] = target: HOXA4 (Homo sapiens, UniProt Q00056 201-287, W262F)
HOXA4 (Homo sapiens, UniProt Q00056 201-287, W262F), sequence (Q00056 201-287 W262F): as the sequence (Q00056 201-287 W262R) above, with R62F counted along it

[23] = target: HOXA2 (Homo sapiens, UniProt O43364 129-215)
HOXA2 (Homo sapiens, UniProt O43364 129-215), sequence (O43364 129-215): as the sequence (O43364 129-215 R185T) above, with T57R counted along it

[24] = target: VAX1 (Homo sapiens, UniProt Q5SQQ9 86-172, K157R)
VAX1 (Homo sapiens, UniProt Q5SQQ9 86-172, K157R), sequence (Q5SQQ9 86-172 K157R): as the sequence (Q5SQQ9 86-172) above, with K72R counted along it

[25] = target: HOXC9 (Homo sapiens, UniProt P31274 178-260, K195R)
HOXC9 (Homo sapiens, UniProt P31274 178-260, K195R), sequence (P31274 178-260 K195R): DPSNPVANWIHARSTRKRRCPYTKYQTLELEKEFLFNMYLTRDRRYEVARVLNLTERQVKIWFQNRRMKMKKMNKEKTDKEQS

[26] = target: HOXA7 (Homo sapiens, UniProt P31268 116-202)
HOXA7 (Homo sapiens, UniProt P31268 116-202), sequence (P31268 116-202): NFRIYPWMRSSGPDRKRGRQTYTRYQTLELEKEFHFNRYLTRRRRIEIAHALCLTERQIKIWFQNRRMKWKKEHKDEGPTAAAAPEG

[27] = target: HOXC10 (Homo sapiens, UniProt Q9NYD6 254-340)
HOXC10 (Homo sapiens, UniProt Q9NYD6 254-340), sequence (Q9NYD6 254-340): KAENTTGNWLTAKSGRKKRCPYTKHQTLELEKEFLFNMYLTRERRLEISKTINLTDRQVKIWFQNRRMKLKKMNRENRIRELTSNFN

[28] = target: HOXC9 (Homo sapiens, UniProt P31274 178-260)
HOXC9 (Homo sapiens, UniProt P31274 178-260), sequence (P31274 178-260): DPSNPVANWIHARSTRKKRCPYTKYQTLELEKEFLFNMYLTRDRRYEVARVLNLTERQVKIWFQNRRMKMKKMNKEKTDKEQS

[29] = target: HOXC9 (Homo sapiens, UniProt P31274 178-260, R193K)
HOXC9 (Homo sapiens, UniProt P31274 178-260, R193K), sequence (P31274 178-260 R193K): as the sequence (P31274 178-260) above, with R16K counted along it

[30] = target: T4, PAX4 (Homo sapiens, UniProt O43316 9-242, F177V)
T4 sequence: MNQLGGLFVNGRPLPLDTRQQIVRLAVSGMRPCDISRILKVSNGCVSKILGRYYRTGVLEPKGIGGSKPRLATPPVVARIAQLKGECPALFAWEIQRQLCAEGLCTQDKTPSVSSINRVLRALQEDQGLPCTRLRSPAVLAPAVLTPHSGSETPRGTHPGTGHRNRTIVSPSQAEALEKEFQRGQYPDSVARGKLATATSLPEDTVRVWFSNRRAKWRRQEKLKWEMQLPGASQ

[31] = target: HOXC10 (Homo sapiens, UniProt Q9NYD6 254-340, K271E)
HOXC10 (Homo sapiens, UniProt Q9NYD6 254-340, K271E), sequence (Q9NYD6 254-340 K271E): as the sequence (Q9NYD6 254-340) above, with K18E counted along it

[32] = target: HOXC9 (Homo sapiens, UniProt P31274 178-260, R222W)
HOXC9 (Homo sapiens, UniProt P31274 178-260, R222W), sequence (P31274 178-260 R222W): as the sequence (P31274 178-260) above, with R45W counted along it

[33] = target: HOXA7 (Homo sapiens, UniProt P31268 116-202, W177C)
HOXA7 (Homo sapiens, UniProt P31268 116-202, W177C), sequence (P31268 116-202 W177C): as the sequence (P31268 116-202) above, with W62C counted along it

HOXB6 (Homo sapiens, UniProt P17509 132-218, K202E), sequence (P17509 132-218 K202E): as the sequence (P17509 132-218) above, with K71E counted along it
HOXB4 (Homo sapiens, UniProt P17483 148-234), sequence (P17483 148-234): as the sequence (P17483 148-234 V174I) above, with I27V counted along it
HOXB9 (Homo sapiens, UniProt P17482 171-250), sequence (P17482 171-250): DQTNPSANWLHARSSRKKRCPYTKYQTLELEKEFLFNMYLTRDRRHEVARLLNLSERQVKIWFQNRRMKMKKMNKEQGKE
HOXB9 (Homo sapiens, UniProt P17482 171-250, T197M), sequence (P17482 171-250 T197M): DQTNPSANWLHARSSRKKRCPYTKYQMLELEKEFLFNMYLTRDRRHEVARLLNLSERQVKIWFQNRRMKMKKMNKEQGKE

Sequence: CCTACAGG
- binding signal [1]: 7.69 upbm affinity estimate (log intensity, higher = more binding, comparable within an allelic series)
- binding signal [2]: 8.54 upbm affinity estimate (log intensity, higher = more binding, comparable within an allelic series)
- binding signal [3]: 9 upbm affinity estimate (log intensity, higher = more binding, comparable within an allelic series)
- binding signal [4]: 8.25 upbm affinity estimate (log intensity, higher = more binding, comparable within an allelic series)
- binding signal [5]: 7.75 upbm affinity estimate (log intensity, higher = more binding, comparable within an allelic series)
- binding signal [6]: 8.25 upbm affinity estimate (log intensity, higher = more binding, comparable within an allelic series)
- binding signal [7]: 8.98 upbm affinity estimate (log intensity, higher = more binding, comparable within an allelic series)

Sequence: ACTAATGG
- binding signal [1]: 12.9 upbm affinity estimate (log intensity, higher = more binding, comparable within an allelic series)
- binding signal [8]: 12.2 upbm affinity estimate (log intensity, higher = more binding, comparable within an allelic series)
- binding signal [9]: 10.5 upbm affinity estimate (log intensity, higher = more binding, comparable within an allelic series)
- binding signal [10]: 12.8 upbm affinity estimate (log intensity, higher = more binding, comparable within an allelic series)
- binding signal [11]: 11.9 upbm affinity estimate (log intensity, higher = more binding, comparable within an allelic series)
- binding signal [12]: 12.2 upbm affinity estimate (log intensity, higher = more binding, comparable within an allelic series)
- binding signal [13]: 11.5 upbm affinity estimate (log intensity, higher = more binding, comparable within an allelic series)
- binding signal [5]: 13.5 upbm affinity estimate (log intensity, higher = more binding, comparable within an allelic series)
- binding signal [14]: 13 upbm affinity estimate (log intensity, higher = more binding, comparable within an allelic series)
- binding signal [15]: 13.5 upbm affinity estimate (log intensity, higher = more binding, comparable within an allelic series)
- binding signal [16]: 9.71 upbm affinity estimate (log intensity, higher = more binding, comparable within an allelic series)
- binding signal [17]: 9.39 upbm affinity estimate (log intensity, higher = more binding, comparable within an allelic series)
- binding signal [18]: 12.7 upbm affinity estimate (log intensity, higher = more binding, comparable within an allelic series)
- binding signal [19]: 7.3 upbm affinity estimate (log intensity, higher = more binding, comparable within an allelic series)
- binding signal [20]: 12.1 upbm affinity estimate (log intensity, higher = more binding, comparable within an allelic series)
- binding signal [21]: 10.8 upbm affinity estimate (log intensity, higher = more binding, comparable within an allelic series)
- binding signal [22]: 11.3 upbm affinity estimate (log intensity, higher = more binding, comparable within an allelic series)
- binding signal [23]: 12.1 upbm affinity estimate (log intensity, higher = more binding, comparable within an allelic series)
- binding signal [24]: 12.3 upbm affinity estimate (log intensity, higher = more binding, comparable within an allelic series)

Sequence: ACATTAAT
- binding signal [1]: 13 upbm affinity estimate (log intensity, higher = more binding, comparable within an allelic series)
- binding signal [2]: 10.1 upbm affinity estimate (log intensity, higher = more binding, comparable within an allelic series)
- binding signal [9]: 10.6 upbm affinity estimate (log intensity, higher = more binding, comparable within an allelic series)
- binding signal [25]: 12.7 upbm affinity estimate (log intensity, higher = more binding, comparable within an allelic series)
- binding signal [26]: 11.6 upbm affinity estimate (log intensity, higher = more binding, comparable within an allelic series)
- binding signal [27]: 12.2 upbm affinity estimate (log intensity, higher = more binding, comparable within an allelic series)
- binding signal [3]: 10.1 upbm affinity estimate (log intensity, higher = more binding, comparable within an allelic series)
- binding signal [12]: 12.3 upbm affinity estimate (log intensity, higher = more binding, comparable within an allelic series)
- binding signal [13]: 12 upbm affinity estimate (log intensity, higher = more binding, comparable within an allelic series)
- binding signal [4]: 11.9 upbm affinity estimate (log intensity, higher = more binding, comparable within an allelic series)
- binding signal [5]: 13.6 upbm affinity estimate (log intensity, higher = more binding, comparable within an allelic series)
- binding signal [28]: 12.7 upbm affinity estimate (log intensity, higher = more binding, comparable within an allelic series)
- binding signal [29]: 12.7 upbm affinity estimate (log intensity, higher = more binding, comparable within an allelic series)
- binding signal [14]: 13.2 upbm affinity estimate (log intensity, higher = more binding, comparable within an allelic series)
- binding signal [30]: 10.5 upbm affinity estimate (log intensity, higher = more binding, comparable within an allelic series)
- binding signal [15]: 13.6 upbm affinity estimate (log intensity, higher = more binding, comparable within an allelic series)
- binding signal [31]: 12 upbm affinity estimate (log intensity, higher = more binding, comparable within an allelic series)
- binding signal [6]: 11.7 upbm affinity estimate (log intensity, higher = more binding, comparable within an allelic series)
- binding signal [32]: 11 upbm affinity estimate (log intensity, higher = more binding, comparable within an allelic series)
- binding signal [21]: 11 upbm affinity estimate (log intensity, higher = more binding, comparable within an allelic series)
- binding signal [33]: 8.92 upbm affinity estimate (log intensity, higher = more binding, comparable within an allelic series)
- binding signal [22]: 11.4 upbm affinity estimate (log intensity, higher = more binding, comparable within an allelic series)
- binding signal [23]: 12.1 upbm affinity estimate (log intensity, higher = more binding, comparable within an allelic series)
- binding signal [7]: 12 upbm affinity estimate (log intensity, higher = more binding, comparable within an allelic series)

Sequence: CCATTAAG
- binding signal [1]: 13 upbm affinity estimate (log intensity, higher = more binding, comparable within an allelic series)
- binding signal [8]: 11.8 upbm affinity estimate (log intensity, higher = more binding, comparable within an allelic series)
- binding signal [9]: 10.5 upbm affinity estimate (log intensity, higher = more binding, comparable within an allelic series)
- binding signal [10]: 12.3 upbm affinity estimate (log intensity, higher = more binding, comparable within an allelic series)
- binding signal [26]: 11.6 upbm affinity estimate (log intensity, higher = more binding, comparable within an allelic series)
- binding signal [11]: 11.5 upbm affinity estimate (log intensity, higher = more binding, comparable within an allelic series)
- binding signal [3]: 9.89 upbm affinity estimate (log intensity, higher = more binding, comparable within an allelic series)
- binding signal [13]: 11.8 upbm affinity estimate (log intensity, higher = more binding, comparable within an allelic series)
- binding signal [5]: 13.6 upbm affinity estimate (log intensity, higher = more binding, comparable within an allelic series)
- binding signal [15]: 13.7 upbm affinity estimate (log intensity, higher = more binding, comparable within an allelic series)
- binding signal [33]: 8.82 upbm affinity estimate (log intensity, higher = more binding, comparable within an allelic series)
- binding signal [22]: 11.3 upbm affinity estimate (log intensity, higher = more binding, comparable within an allelic series)
- binding signal [7]: 12 upbm affinity estimate (log intensity, higher = more binding, comparable within an allelic series)
